From the OligoGym collection

molecular target: CHCHD8; test: pooled miR-30 sensor sort-seq; sequence = guide strand; details: shRNA

Going from TCTTCCTCTATAATCTTGCTGG to TTGTTCTTGCCTCCTCTGCAGC, the sensor-assay potency score (higher = more potent) falls from -0.27 to -1.04.

Going from TATGACAGCTGTTTGTGCCAGT to TTCCTCTATAATCTTGCTGGGT, the sensor-assay potency score (higher = more potent) falls from 0.271 to -1.07.

Compared with TCATCGTCTTTCTTCACCCGTT, TTCTTGCCTCCTCTGCAGCTCC is lower in sensor-assay potency score (higher = more potent): -0.24 for the first, -1.23 for the second.

First: TTGCCTCCTCTGCAGCTCCTCT
Second: ATCGTCTTTCTTCACCCGTTGG
The sensor-assay potency score (higher = more potent) of the first is lower: -1.69 for the first, -0.879 for the second.

Going from TCGTCTTTCTTCACCCGTTGGG to TTCTTCACCCGTTGGGTCCAGG, the sensor-assay potency score (higher = more potent) falls from -0.227 to -0.933.

With TTGCCGCCAGTCCTGGTGCTGG the sensor-assay potency score (higher = more potent) was -1.88.

molecular target: CHD2; test: as above; details: shRNA

Going from TTCTTCTTGAGACCTTTTCTTA to TTTCTTATGAGCCATCTTGTAT, the sensor-assay potency score (higher = more potent) falls from -0.844 to -1.08.

Compared with TTCTTCTAGCTCCTTCTGCCGC, TAAGCCTTGATGAACCTTCGGA is higher in sensor-assay potency score (higher = more potent): -0.813 for the first, 0.0623 for the second.

Going from TTATAAGCCTTGATGAACCTTC to TTTTGCACCAGGAATGAGCTAG, the sensor-assay potency score (higher = more potent) rises from 0.197 to 0.429.

Going from TTCCTTAATATTAAATCGCGAT to TTATCTGTGTGGAAAGAGCGGT, the sensor-assay potency score (higher = more potent) rises from -0.656 to -0.167.

Compared with TAGCACCTTATGAAGACTCTGG, TTGCACTTGTTGACACTTCATT is lower in sensor-assay potency score (higher = more potent): -0.21 for the first, -0.8 for the second.

First: TTTCATTGGACTTTTTTCCAAG
Second: TTGATTGTTGGACCTCTCCTTT
The sensor-assay potency score (higher = more potent) of the first is lower: -0.762 for the first, -0.473 for the second.

Compared with TTCAACAAGTAATCCGCTCGGG, TCAACAAGTAATCCGCTCGGGT is lower in sensor-assay potency score (higher = more potent): 0.35 for the first, -0.663 for the second.

First: TGCATTGCTGACACACAGCTGT
Second: TAAACTGTGATAGAAGTTCATC
The sensor-assay potency score (higher = more potent) of the first is higher: -0.311 for the first, -0.983 for the second.

Compared with TTGTTTTCCAGGATCGTCCGGC, TTCTTCACATCAGCTATCCGTT is lower in sensor-assay potency score (higher = more potent): -0.196 for the first, -0.528 for the second.

Going from TTTATCTGTCTCCACCGGCAGA to ATAAATTTCTTCTAGCTCCTTC, the sensor-assay potency score (higher = more potent) rises from -1.04 to 1.15.

First: TATTACTCTTTCTACTATCTGA
Second: TTTAAAGCTACAAATCGTGGTC
The sensor-assay potency score (higher = more potent) of the first is lower: 0.18 for the first, 0.518 for the second.

Sequence TGACACTTCATTCTCTCTCGTT has a sensor-assay potency score (higher = more potent) of -0.0754.

molecular target: CHEK1; test: as above; details: shRNA

Compared with TATTTTATCATCCATTTCTAAC, TAACCTGATTCATACAACTTTT is lower in sensor-assay potency score (higher = more potent): -1.06 for the first, -1.09 for the second.

First: TTTGTCTGCATCCAATTTGGTA
Second: TAAAGTACCACACATCTTGTTC
The sensor-assay potency score (higher = more potent) of the first is lower: -0.969 for the first, -0.726 for the second.

Going from TGATATAGTAACCTGATTCATA to TTTCCAGTCAGAATACTCCTGA, the sensor-assay potency score (higher = more potent) rises from -0.794 to -0.0829.
